Source: the supplement of paper PMC10849652
About 7,900 targets were measured; listed, in parts, are those with a hit and a random draw of the rest. About 0.6% of all pairs of compound and target were hits.

Legend:
Assay in all cases: log2 fold change, soluble protein after heating vs DMSO (PISA); higher = thermal stabilisation; K562 cells, 10 uM, 30 min; active = over 0.2 and 3.5 SD of the protein, either way, in both replicates (recomputed)
saracatinib = compound: CN1CCN(CCOc2cc(OC3CCOCC3)c3c(Nc4c(Cl)ccc5c4OCO5)ncnc3c2)CC1 [saracatinib]
Procedure, shortened: (§1)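 Thermal stability values are relative to control samples and come from duplicates. They are expressed as log2 fold changes. For measurement, K562 cells (2×10^6 cells/mL) received 10 μM compound for 30 min, and aliquots were heated for 3 min over 48°C-58°C, pooled, and extracted at 4°C in PBS with 0.5% NP-40. Soluble protein, the supernatant after 21,000xg for 90 min, was quantified by TMTpro 16plex LC-MS/MS with equalised channel sums.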

sotrastaurin = compound: CN1CCN(c2nc(C3=C(c4c[nH]c5ccccc45)C(=O)NC3=O)c3ccccc3n2)CC1 [sotrastaurin]
Procedure, shortened: as §1

alvocidib = compound: CN1CC[C@H](c2c(O)cc(O)c3c(=O)cc(-c4ccccc4Cl)oc23)[C@H](O)C1 [alvocidib]
Procedure, shortened: as §1

Tubastatin A = compound: CN1CCc2c(c3ccccc3n2Cc2ccc(C(=O)NO)cc2)C1 [Tubastatin A]
Procedure, shortened: as §1

[1] = compound: CNC(=O)C1=CC=CC=C1NC2=NC(=NC=C2Cl)NC3=C(C=C(C=C3)N4CCOCC4)OC
Procedure, shortened: as §1

defactinib = compound: CNC(=O)c1ccc(Nc2ncc(C(F)(F)F)c(NCc3nccnc3N(C)S(C)(=O)=O)n2)cc1 [defactinib]
Procedure, shortened: as §1

rucaparib = compound: CNCc1ccc(-c2[nH]c3cc(F)cc4c3c2CCNC4=O)cc1 [rucaparib]
Procedure, shortened: as §1

[2] = compound: CNc1nc(-c2ccc3c(N)n[nH]c3c2)cc(N2C[C@@H](C(=O)NC3CCCCC3)CC[C@H]2C)n1
Procedure, shortened: as §1

encorafenib = compound: COC(=O)N[C@@H](C)CNc1nccc(-c2cn(C(C)C)nc2-c2cc(Cl)cc(NS(C)(=O)=O)c2F)n1 [encorafenib]
Procedure, shortened: as §1

[3] = compound: COC(=O)[C@H](CCSC)NC(=O)C1=C(C=C(C=C1)NC[C@H](CS)N)C2=CC=CC=C2
Procedure, shortened: as §1

[4] = compound: COC1=CC=C(C=C1)CN2C=CC3=C2C=C(C=C3)C(=O)NO
Procedure, shortened: as §1

filanesib = compound: CON(C)C(=O)N1N=C(c2cc(F)ccc2F)S[C@@]1(CCCN)c1ccccc1 [filanesib]
Procedure, shortened: as §1

zotarolimus = compound: CO[C@H]1C[C@@H]2CC[C@@H](C)[C@@](O)(O2)C(=O)C(=O)N2CCCC[C@H]2C(=O)O[C@H]([C@H](C)C[C@@H]2CC[C@H](n3cnnn3)[C@H](OC)C2)CC(=O)[C@H](C)/C=C(\C)[C@@H](O)[C@@H](OC)C(=O)[C@H](C)C[C@H](C)/C=C/C=C/C=C/1C [zotarolimus]
Procedure, shortened: as §1

idasanutlin = compound: COc1cc(C(=O)O)ccc1NC(=O)[C@@H]1N[C@@H](CC(C)(C)C)[C@](C#N)(c2ccc(Cl)cc2F)[C@H]1c1cccc(Cl)c1F [idasanutlin]
Procedure, shortened: as §1

alisertib = compound: COc1cc(Nc2ncc3c(n2)-c2ccc(Cl)cc2C(c2c(F)cccc2OC)=NC3)ccc1C(=O)O [alisertib]
Procedure, shortened: as §1

[5] = compound: COc1cc2nc(-c3cc(F)ccc3O)nc(N[C@@H]3CNC[C@H]3C(C)(C)O)c2cc1OC
Procedure, shortened: as §1

gefitinib = compound: COc1cc2ncnc(Nc3ccc(F)c(Cl)c3)c2cc1OCCCN1CCOCC1 [gefitinib]
Procedure, shortened: as §1

[6] = compound: COc1cccc2cc(-c3nc([C@H]4CC[C@H](C(=O)O)CC4)n4ncnc(N)c34)[nH]c12
Procedure, shortened: as §1

lapatinib = compound: CS(=O)(=O)CCNCc1ccc(-c2ccc3ncnc(Nc4ccc(OCc5cccc(F)c5)c(Cl)c4)c3c2)o1 [lapatinib]
Procedure, shortened: as §1

pictilisib = compound: CS(=O)(=O)N1CCN(Cc2cc3nc(-c4cccc5[nH]ncc45)nc(N4CCOCC4)c3s2)CC1 [pictilisib]
Procedure, shortened: as §1

Measured: log2 fold change

PSMD8 (UniProt P48556)
Sequence of UniProt P48556 (P48556 whole entry, looked up): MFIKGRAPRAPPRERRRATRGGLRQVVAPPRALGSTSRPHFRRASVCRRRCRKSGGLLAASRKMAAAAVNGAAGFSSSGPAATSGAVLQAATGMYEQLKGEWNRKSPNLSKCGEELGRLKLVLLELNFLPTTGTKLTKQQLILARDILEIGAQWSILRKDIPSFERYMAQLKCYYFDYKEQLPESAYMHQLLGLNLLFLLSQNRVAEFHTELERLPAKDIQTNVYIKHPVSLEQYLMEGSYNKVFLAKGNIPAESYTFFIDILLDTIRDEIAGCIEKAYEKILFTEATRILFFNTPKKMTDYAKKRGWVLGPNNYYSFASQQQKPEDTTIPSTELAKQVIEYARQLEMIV
inactive: saracatinib -0.039 | sotrastaurin -0.032 | alvocidib 0.135 | Tubastatin A 0.003 | [1] -0.009 | defactinib 0.1 | rucaparib 0.003 | [2] 0.028 | encorafenib 0.041 | [3] 0.043 | [4] -0.046 | filanesib 0.055 | zotarolimus -0.016 | idasanutlin 0.015 | alisertib -0.097 | [5] -0.038 | gefitinib -0.022 | [6] -0.061 | lapatinib 0.066 | pictilisib 0.097

PIK3R1 (UniProt P27986)
Sequence of UniProt P27986 (P27986 whole entry, looked up): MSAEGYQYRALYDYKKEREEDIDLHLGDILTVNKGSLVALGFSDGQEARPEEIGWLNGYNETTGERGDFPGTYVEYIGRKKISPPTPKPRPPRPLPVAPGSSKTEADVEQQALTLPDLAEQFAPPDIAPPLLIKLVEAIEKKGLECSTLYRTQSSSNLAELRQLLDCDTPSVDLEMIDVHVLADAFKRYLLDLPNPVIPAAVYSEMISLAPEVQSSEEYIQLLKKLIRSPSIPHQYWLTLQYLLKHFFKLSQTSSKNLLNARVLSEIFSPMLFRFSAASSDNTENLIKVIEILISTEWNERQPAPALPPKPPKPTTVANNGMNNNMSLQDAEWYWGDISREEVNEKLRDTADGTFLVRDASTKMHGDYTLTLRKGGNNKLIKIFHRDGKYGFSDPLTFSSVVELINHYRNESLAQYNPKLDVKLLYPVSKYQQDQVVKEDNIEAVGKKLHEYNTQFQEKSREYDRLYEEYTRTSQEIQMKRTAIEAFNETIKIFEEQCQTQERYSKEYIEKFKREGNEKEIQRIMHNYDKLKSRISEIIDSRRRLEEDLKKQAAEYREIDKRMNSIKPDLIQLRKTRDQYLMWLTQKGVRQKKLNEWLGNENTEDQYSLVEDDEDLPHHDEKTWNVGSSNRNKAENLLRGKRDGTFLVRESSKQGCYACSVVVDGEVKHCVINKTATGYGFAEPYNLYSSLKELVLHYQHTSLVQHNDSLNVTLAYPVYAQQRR
inactive: saracatinib 0.014 | sotrastaurin 0.001 | alvocidib -0.079 | Tubastatin A -0.017 | [1] -0.014 | defactinib -0.06 | rucaparib 0.052 | [2] 0.022 | encorafenib 0.08 | [3] -0.024 | [4] 0.01 | filanesib -0.041 | zotarolimus -0.002 | idasanutlin -0.027 | alisertib -0.075 | [5] 0.054 | gefitinib 0.045 | [6] 0.014 | lapatinib -0.005 | pictilisib 0.048

PARL (UniProt Q9H300)
Sequence of UniProt Q9H300 (Q9H300 whole entry, looked up): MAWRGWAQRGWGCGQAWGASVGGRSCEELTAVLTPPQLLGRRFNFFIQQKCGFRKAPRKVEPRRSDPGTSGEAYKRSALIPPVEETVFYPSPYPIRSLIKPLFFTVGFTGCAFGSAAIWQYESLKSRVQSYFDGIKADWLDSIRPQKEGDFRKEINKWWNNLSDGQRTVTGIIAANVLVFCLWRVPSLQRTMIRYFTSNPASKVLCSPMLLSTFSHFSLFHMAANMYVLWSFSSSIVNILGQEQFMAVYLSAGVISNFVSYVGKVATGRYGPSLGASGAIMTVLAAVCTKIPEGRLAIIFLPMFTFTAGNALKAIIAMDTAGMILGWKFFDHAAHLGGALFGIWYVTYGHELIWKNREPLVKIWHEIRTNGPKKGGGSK
inactive: saracatinib 0.056 | sotrastaurin 0.019 | alvocidib 0.026 | Tubastatin A -0.053 | [1] 0.025 | defactinib -0.011 | rucaparib -0.005 | [2] -0.052 | encorafenib 0.029 | [3] 0.015 | [4] -0.061 | filanesib -0.091 | zotarolimus -0.034 | idasanutlin -0.068 | alisertib -0.016 | [5] -0.2 | gefitinib 0.038 | [6] 0.08 | lapatinib 0.04 | pictilisib 0.011

POLD1 (UniProt P28340)
Sequence of UniProt P28340 (P28340 whole entry, looked up): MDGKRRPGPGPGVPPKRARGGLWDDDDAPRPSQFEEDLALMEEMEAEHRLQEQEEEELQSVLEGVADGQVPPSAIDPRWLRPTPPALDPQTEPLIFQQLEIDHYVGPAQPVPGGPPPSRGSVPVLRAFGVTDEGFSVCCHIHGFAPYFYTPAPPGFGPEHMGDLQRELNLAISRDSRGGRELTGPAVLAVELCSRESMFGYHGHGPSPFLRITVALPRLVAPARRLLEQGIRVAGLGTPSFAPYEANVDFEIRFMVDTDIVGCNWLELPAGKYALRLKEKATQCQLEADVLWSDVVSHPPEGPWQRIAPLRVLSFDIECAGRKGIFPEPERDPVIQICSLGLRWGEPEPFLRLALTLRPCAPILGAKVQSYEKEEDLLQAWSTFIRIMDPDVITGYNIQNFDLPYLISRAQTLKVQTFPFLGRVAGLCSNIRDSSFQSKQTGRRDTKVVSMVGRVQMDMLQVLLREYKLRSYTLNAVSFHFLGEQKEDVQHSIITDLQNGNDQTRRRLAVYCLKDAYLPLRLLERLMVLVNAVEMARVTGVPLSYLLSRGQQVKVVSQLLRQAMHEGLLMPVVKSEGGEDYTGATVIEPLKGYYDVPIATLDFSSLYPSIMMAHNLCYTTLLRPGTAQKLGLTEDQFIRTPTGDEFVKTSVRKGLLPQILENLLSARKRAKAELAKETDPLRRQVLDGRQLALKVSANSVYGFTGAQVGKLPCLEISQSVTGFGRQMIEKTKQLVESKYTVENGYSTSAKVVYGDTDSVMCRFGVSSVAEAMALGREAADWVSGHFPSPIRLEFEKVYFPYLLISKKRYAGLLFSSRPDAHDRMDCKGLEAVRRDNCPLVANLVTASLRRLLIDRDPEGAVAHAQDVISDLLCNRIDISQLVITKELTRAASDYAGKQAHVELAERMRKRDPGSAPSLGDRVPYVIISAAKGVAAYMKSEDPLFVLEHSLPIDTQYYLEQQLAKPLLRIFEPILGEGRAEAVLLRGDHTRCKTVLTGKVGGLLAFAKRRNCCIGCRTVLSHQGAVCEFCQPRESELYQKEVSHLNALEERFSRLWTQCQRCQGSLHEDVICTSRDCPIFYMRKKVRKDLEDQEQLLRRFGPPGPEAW
inactive: saracatinib 0.018 | sotrastaurin -0.052 | alvocidib -0.121 | Tubastatin A 0.055 | [1] -0.01 | defactinib -0.115 | rucaparib -0.004 | [2] -0.004 | encorafenib 0.131 | [3] -0.029 | [4] 0.025 | filanesib -0.038 | zotarolimus 0.007 | idasanutlin 0.024 | alisertib -0.042 | [5] -0.006 | gefitinib 0.007 | [6] 0.047 | lapatinib 0.01 | pictilisib 0

PPP1R12A (UniProt O14974)
Sequence of UniProt O14974 (O14974 whole entry, looked up): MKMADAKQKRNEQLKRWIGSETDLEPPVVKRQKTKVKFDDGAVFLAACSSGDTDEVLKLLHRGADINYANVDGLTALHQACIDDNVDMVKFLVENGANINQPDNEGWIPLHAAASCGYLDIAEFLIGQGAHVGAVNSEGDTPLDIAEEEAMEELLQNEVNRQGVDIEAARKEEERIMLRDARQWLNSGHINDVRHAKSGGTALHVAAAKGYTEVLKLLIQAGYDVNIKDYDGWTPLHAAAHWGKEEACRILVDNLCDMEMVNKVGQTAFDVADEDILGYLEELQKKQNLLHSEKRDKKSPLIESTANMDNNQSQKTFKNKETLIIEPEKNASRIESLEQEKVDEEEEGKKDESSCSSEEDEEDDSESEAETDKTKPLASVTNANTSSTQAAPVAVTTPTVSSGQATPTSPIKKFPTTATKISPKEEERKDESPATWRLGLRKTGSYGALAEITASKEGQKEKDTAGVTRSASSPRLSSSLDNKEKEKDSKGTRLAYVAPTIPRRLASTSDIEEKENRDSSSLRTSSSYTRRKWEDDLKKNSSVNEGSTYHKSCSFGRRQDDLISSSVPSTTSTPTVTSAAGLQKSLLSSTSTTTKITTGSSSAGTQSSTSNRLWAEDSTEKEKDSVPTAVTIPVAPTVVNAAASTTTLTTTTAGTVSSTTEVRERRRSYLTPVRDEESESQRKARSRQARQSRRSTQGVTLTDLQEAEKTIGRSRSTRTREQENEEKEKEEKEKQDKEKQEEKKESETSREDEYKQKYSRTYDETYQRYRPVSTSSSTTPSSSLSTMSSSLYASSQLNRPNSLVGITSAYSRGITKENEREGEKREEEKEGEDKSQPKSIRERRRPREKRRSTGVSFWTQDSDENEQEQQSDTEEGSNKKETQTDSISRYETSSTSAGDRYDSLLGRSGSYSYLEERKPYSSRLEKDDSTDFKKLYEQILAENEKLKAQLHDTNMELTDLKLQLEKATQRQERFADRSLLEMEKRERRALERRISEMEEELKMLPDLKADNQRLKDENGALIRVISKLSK
inactive: saracatinib -0.048 | sotrastaurin -0.054 | alvocidib -0.187 | Tubastatin A 0.01 | [1] -0.052 | defactinib -0.187 | rucaparib -0.012 | [2] -0.197 | encorafenib 0.057 | [3] -0.043 | [4] 0.003 | filanesib 0.064 | zotarolimus 0.048 | idasanutlin 0.041 | alisertib 0.028 | gefitinib 0.009 | [6] -0.006 | lapatinib 0.036 | pictilisib 0.005
active: [5] -0.658

POLR2M (UniProt P0CAP2)
Sequence of UniProt P0CAP2 (P0CAP2 whole entry, looked up): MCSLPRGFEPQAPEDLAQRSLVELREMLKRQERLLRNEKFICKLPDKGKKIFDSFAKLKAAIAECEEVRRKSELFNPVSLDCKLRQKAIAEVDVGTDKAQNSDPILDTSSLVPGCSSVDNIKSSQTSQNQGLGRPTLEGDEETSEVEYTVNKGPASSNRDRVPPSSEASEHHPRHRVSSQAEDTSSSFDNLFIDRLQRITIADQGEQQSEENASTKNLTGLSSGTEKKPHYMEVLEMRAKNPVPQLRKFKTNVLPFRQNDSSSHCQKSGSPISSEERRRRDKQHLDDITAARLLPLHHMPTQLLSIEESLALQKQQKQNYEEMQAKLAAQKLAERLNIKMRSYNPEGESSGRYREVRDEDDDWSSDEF
active: pictilisib -0.254
inactive: saracatinib 0.061 | sotrastaurin 0.019 | alvocidib 0.123 | Tubastatin A 0.005 | [1] -0.015 | defactinib 0.041 | rucaparib 0.05 | [2] -0.021 | encorafenib 0.092 | [3] 0.017 | [4] -0.025 | filanesib -0.004 | zotarolimus -0.05 | idasanutlin -0.022 | alisertib -0.015 | [5] 0.094 | gefitinib -0.08 | [6] 0.054 | lapatinib -0.044

PLK1 (UniProt P53350)
Sequence of UniProt P53350 (P53350 whole entry, looked up): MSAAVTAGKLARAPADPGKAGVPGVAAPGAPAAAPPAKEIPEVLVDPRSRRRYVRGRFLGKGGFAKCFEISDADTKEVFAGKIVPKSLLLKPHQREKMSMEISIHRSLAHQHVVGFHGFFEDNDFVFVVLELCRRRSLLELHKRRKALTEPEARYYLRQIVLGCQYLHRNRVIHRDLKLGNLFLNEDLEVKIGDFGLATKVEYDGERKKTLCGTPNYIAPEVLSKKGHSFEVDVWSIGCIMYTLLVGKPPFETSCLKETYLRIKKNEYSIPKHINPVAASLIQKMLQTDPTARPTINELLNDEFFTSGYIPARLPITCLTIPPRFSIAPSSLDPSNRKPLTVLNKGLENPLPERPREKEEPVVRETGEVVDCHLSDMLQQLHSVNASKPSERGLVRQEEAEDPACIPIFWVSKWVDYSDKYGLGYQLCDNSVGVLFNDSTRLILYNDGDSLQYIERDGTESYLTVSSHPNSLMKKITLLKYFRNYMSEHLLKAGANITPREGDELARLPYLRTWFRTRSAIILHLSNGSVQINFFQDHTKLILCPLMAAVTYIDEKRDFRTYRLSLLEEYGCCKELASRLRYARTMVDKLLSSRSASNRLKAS
inactive: saracatinib 0.034 | sotrastaurin -0.223 | alvocidib 0.14 | Tubastatin A -0.058 | defactinib -0.165 | rucaparib 0.052 | [2] -0.008 | encorafenib 0.058 | [3] -0.013 | [4] 0.013 | filanesib 0.068 | zotarolimus -0.021 | idasanutlin 0.014 | alisertib 0.02 | [5] 0.092 | gefitinib -0.024 | [6] -0.133 | lapatinib 0.041 | pictilisib -0.072
active: [1] -2.06

PEA15 isoform 2 (UniProt Q15121)
Sequence of UniProt Q15121 (Q15121 whole entry, looked up): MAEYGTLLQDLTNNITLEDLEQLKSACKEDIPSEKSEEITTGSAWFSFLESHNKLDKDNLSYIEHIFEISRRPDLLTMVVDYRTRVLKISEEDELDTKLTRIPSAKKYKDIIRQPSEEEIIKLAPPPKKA
inactive: saracatinib 0.05 | sotrastaurin -0.02 | alvocidib -0.061 | Tubastatin A -0.009 | [1] -0.147 | defactinib -0.026 | rucaparib -0.037 | [2] 0.009 | encorafenib 0.035 | [3] 0.034 | [4] 0.011 | filanesib -0.079 | zotarolimus 0.05 | idasanutlin -0.02 | alisertib -0.047 | [5] -0.009 | gefitinib 0 | [6] -0.015 | lapatinib -0.003 | pictilisib 0.03
